Structures are written as SMILES. Calls of active or inactive are those of the source. How the source made its calls: active means hit-call score of the fitted dose curve at least 0.9, where 1 is the maximum; inactive means score below 0.9.

The source of these data is PubChem BioAssay (EPA / NIEHS).

The nature of the assay: ATG_VDRE_CIS: Attagene CIS-FACTORIAL HepG2 Assay for human Vitamin D Receptor Element (VDRE) (AID 2282968). As to conditions: HepG2 VDRE cis-reporter transcription, actives raise or lower the signal. How it is done: ATG_CIS is a cell-based, multiplexed-readout assay that uses HepG2, a human liver cell line, with measurements taken at 24 hours after chemical dosing in a 24-well plate.ATG_VDRE_CIS is one of 52 assay component(s) measured or calculated from the ATG_CIS assay. It is designed to make measurements of mRNA induction, a form of inducible reporter, as detected with fluorescence intensity signals by Reverse transcription polymerase chain reaction (RT-PCR) and Capillary electrophoresis technology.Data from the assay component ATG_VDRE_CIS was analyzed into 1 assay endpoint. This assay endpoint, ATG_VDRE_CIS, was analyzed with bidirectional fitting relative to DMSO as the negative control and baseline of activity. Using a type of inducible reporter, measures of mRNA for gain or loss-of-signal activity can be used to understand the reporter gene at the transcription factor-level as they relate to the gene VDR. Furthermore, this assay endpoint can be referred to as a primary readout, because this assay has produced multiple assay endpoints where this one serves a reporter gene function. To generalize the intended target to other relatable targets, this assay endpoint is annotated to the nuclear receptor intended target family, where the subfamily is non-steroidal.
Human liver HepG2 cells are transiently transfected with multiple reporter transcription units (MRTUs) in 6-well plates using FuGene 6 reagent (Roche; 3 ml FuGene/1 mg DNA). The MRTU constructs are regulated by a cis-regulating element (promoter). […] A major difference between the CIS and TRANS system is that in CIS activities of endogenous TFs are measured, whereas the TRANS assay evaluates changes in activities of exogenous, chimeric NR-Gal4 proteins. […] At the end of 24 hour incubation, total RNA was isolated using TriZol reagent (Invitrogen). The isolated RNA is then reverse-transcribed using oligo(dT) primer and Mo-MLV reverse transcriptase (Invitrogen) with DNAse I (Ambion) treatment for 30 min. The one-tenth of the produced cDNA was amplified by PCR using Taq DNA polymerase (Invitrogen) and two reporter sequence-specific primers. The PCR products were fluorescently labeled by primer extension with 6-arboxyfluorescein (6-FAM) 5'-labeled reporter sequence-specific primer (2 min at 95 C, 20 s at 68 C and 10 min at 72 C) and these products were digested with 5U of HpaI (New England Biolabs) for 2h at 37 C. The fragments were purified using Qiaquick PCR columns (Qiagen), analyzed on an ABI 3130xL genetic analyzer (Applied Biosystems) with peak positions identified by using a set of X-rhodamine (ROX)-labeled MapMarker1000 molecular weight standards (BioVentures). The raw capillary electrophoresis data was processed using Attagraph software (Attagene).
As to `COc1cc(C=O)ccc1OC(=O)C(C)C`, the call was inactive.
With `OCC(CO)(CO)COCC(CO)(CO)CO`, the call was inactive.
On the same count and under the same terms, the entry for `O=C1CCCCCCCCCCOCCCCO1` is “inactive”; for `Nc1cc([N+](=O)[O-])ccc1O` it is “inactive”.
Same read-out and setting: the entry for `CCCCC(CC)COCCC#N` (stereo not given) is “inactive”.
Turning to `Cc1ccc(C=O)cc1`, the call was inactive.
With `CC(=O)C=CC1=C(C)CCCC1(C)C`, the concentration at half-maximal activity (AC50) (commonly the concentration giving half of the maximal activity seen) is 1.26 µM (active).
The same measure, in the same setting: the figure for `CC(=O)/C=C/C1=C(C)CCCC1(C)C` is 3.58 µM (active).
`O=C(OCc1ccccc1)C(=O)OCc1ccccc1`: the compound was called inactive.
On to `OC1C(O)C(O)C(O)C(O)C1O` (stereo not given), for which the call was inactive.
Still for that read-out and setting: the entry for `O=C(O)CCCCCCCCCCC(=O)O` is “inactive”; for `COC(C(=O)O)c1ccccc1` (stereo not given) it is “inactive”; for `NC(N)=NC(=O)c1nc(Cl)c(N)nc1N` it is “inactive”.
The same measure, in the same setting: the entry for `CC[C@]12CCCN3CCc4c(n(c5ccccc45)[C@@](O)(C(=O)OC)C1)[C@@H]32` is “inactive”; for `Clc1ccc(Cl)c(Cl)c1Cl` it is “inactive”.
Consider `c1ccc2sc(SN(C3CCCCC3)C3CCCCC3)nc2c1`, for which the AC50 is 4.65 µM (active).
In the case of `S=C(S)NCCNC(=S)S`, the call was inactive.
On the same count and under the same terms, the entry for `CC(C)(C#N)c1cc(Cn2cncn2)cc(C(C)(C)C#N)c1` is “inactive”; for `Cc1ccc2sc3cccc(C)c3c2c1` it is “inactive”.
The same measure, in the same setting: the entry for `CCOc1ccccc1OCC` is “inactive”; for `CC(=O)Nc1ccccc1O` it is “inactive”.
Regarding `O=Cc1ccc(Cl)c([N+](=O)[O-])c1`, the AC50 was 100 µM (active).
With `NNc1nc(-c2ccc(N)cc2)cs1`, the result was inactive.
For the compound `O=Nc1ccc(Nc2ccccc2)cc1`, the AC50 is 30.3 µM (active).
With `CC(CC(C)(C)C)CC(C)(C)CC(C)(C)C` (stereo not given), the result was inactive.
`CC1(C)CCC(C)(C)c2cc(C(=O)Nc3ccc(C(=O)O)cc3)ccc21`: the half-maximal activity concentration (AC50) is 27.8 µM (active).
For the compound `OCCOCCOCCOCCO`, the call was inactive.
Same read-out and setting: for `C=C(C)C(=O)O[C@H]1C[C@@H]2CC[C@@]1(C)C2(C)C` the value was “inactive”.
Regarding `CCCCN`, the compound was called inactive.
On the same count and under the same terms, for `COC(=O)OC` the value was “inactive”; for `O=C(O)C[C@H](O)C[C@H](O)/C=C/c1c(C2CC2)nc2ccccc2c1-c1ccc(F)cc1`, “inactive”; for `Nc1ccc(F)c([N+](=O)[O-])c1`, “inactive”.
Take `CCCCNC(=O)NS(=O)(=O)c1ccc(N)cc1`: the compound was called inactive.
On the same count and under the same terms, for `C=C(C)[C@@H]1CCC2=CC(=O)C[C@@H](C)[C@]2(C)C1` the value was “inactive”; for `CC(C=O)Cc1ccc(C(C)C)cc1` (stereo not given), “inactive”; for `CNC(=O)Oc1ccc2c(c1)[C@]1(C)CCN(C)[C@@H]1N2C`, “inactive”.
Same read-out and setting: for `CCC(C)(O)CCC=C(C)C` (stereo not given) the value was “inactive”; for `CC(C)c1ccc(C(C)C)cc1`, “inactive”; for `CCCCNC(=O)NS(=O)(=O)c1ccc(C)cc1`, “inactive”.
Same read-out and setting: for `CCCC(=O)c1cc(O)c(O)cc1O` the value was “inactive”.
